# From PubChem BioAssay (NCATS)
# Results filed as inconclusive are left out. The source made the active and inactive calls. The call rests on the fitted dose curve; in most records, active means well fitted curve in the direction sought with a large enough effect; inconclusive means small, poorly fitted or top-dose-only effect, or another doubt; inactive means no such curve, though single readings can be large; an effect the other way counts as inactive or inconclusive.
# How the values were obtained:
# [1] = qHTS of pediatric cancer cell lines to identify multiple opportunities for drug repurposing: Primary screen for Rh41 cells (AID 1347108); further: nearly all actives have a fitted effect of over 70% in size; further: potency means the concentration at half of the fitted maximal effect
# In short: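 Plated cells (500-1,000 per well, growth media) were allowed to settle for 5 hours, treated with compound dilutions for 48 hours, then lysed with CellTiter-Glo for 15 min at room temperature before luminescence reading.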
# [2] = qHTS of pediatric cancer cell lines to identify multiple opportunities for drug repurposing: Confirmatory screen for NB1643 cells (AID 1347109); further: nearly all actives have a fitted effect of over 45% in size
# In short: (§1)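 Cells (500-1,000/well) rested 5 h, then received compounds for 48 h; metabolically active cells were measured by CellTiter-Glo luminescence. Final concentrations spanned up to 46 µM (MIPE, 11-point) or 0.59 nM-46 µM (NPC, 8-point) in primary screens, 11-point in follow-ups.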
# [3] = qHTS of pediatric cancer cell lines to identify multiple opportunities for drug repurposing: Confirmatory screen for A673 cells (AID 1347110);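 further: potency means the concentration at half of the fitted maximal effect; cells exposed to compound for 48 h before the viability read; nearly all actives have a fitted effect of over 65% in size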
# In short: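 Viability was read as ATP luminescence (CellTiter-Glo) after 48 h of compound exposure at 37 C in A673 cells seeded at 500-1,000/well. Titrations reached 46 uM final, with 11 points in the confirmatory screen. Concentration-response curves were fitted directly.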
# [4] = qHTS of pediatric cancer cell lines to identify multiple opportunities for drug repurposing: Confirmatory screen for SK-N-MC cells (AID 1347111);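 further: potency means the concentration at half of the fitted maximal effect; cells exposed to compound for 48 h before the readout; nearly all actives have a fitted effect of over 70% in size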
# In short: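 Seed 500-1,000 cells/well; rest 5 h at 37 degrees C. Pin-transfer compounds, 11-point titration. Incubate 48 h. Add CellTiter-Glo, 15 min RT, read luminescence.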
# [5] = qHTS of pediatric cancer cell lines to identify multiple opportunities for drug repurposing: Confirmatory screen for BT-12 cells (AID 1347112); further: nearly all actives have a fitted effect of over 55% in size; further: potency means the concentration at half of the fitted maximal effect
# In short: as §1
# [6] = qHTS of pediatric cancer cell lines to identify multiple opportunities for drug repurposing: Confirmatory screen for LAN-5 cells (AID 1347113); further: nearly all actives have a fitted effect of over 65% in size; further: potency means the concentration at half of the fitted maximal effect
# In short: as §1
# [7] = qHTS of pediatric cancer cell lines to identify multiple opportunities for drug repurposing: Primary screen for Rh30 cells (AID 1347107); further: series mostly up to about 46 µM; nearly all actives have a fitted effect of over 75% in size
# In short: as §1
# [8] = qHTS of pediatric cancer cell lines to identify multiple opportunities for drug repurposing: Confirmatory screen for DAOY cells (AID 1347114); further: nearly all actives have a fitted effect of over 65% in size; further: potency means the concentration at half of the fitted maximal effect
# In short: (§2)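 Viability measured as metabolically active cells via CellTiter-Glo luminescence following 48 hours of compound exposure, 11-point dilutions in confirmatory testing. 500-1,000 cells/well plated 5 hours before dosing; controls were DMSO and 2.3 µM bortezomib.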
# [9] = qHTS of pediatric cancer cell lines to identify multiple opportunities for drug repurposing: Confirmatory screen for SJ-GBM2 cells (AID 1347116); further: potency means the concentration at half of the fitted maximal effect; nearly all actives have a fitted effect of over 60% in size
# In short: as §2
compound,measurement,setting,value
Cc1cc(Nc2nc(N[C@@H](C)c3ccc(F)cc3)c(C#N)cc2F)n[nH]1,Potency,[1],5900 nM (active)
CC1(O)CC(c2nc(-c3ccc4ccc(-c5ccccc5)nc4c3)c3c(N)nccn23)C1 (centres undefined),Potency,[1],935 nM (active)
C=C1C(=CC=C2CCCC3(C)[C@@H]([C@H](C)C=CC=CC(O)(CC)CC)CC[C@@H]23)C[C@@H](O)C[C@@H]1O (some centres undefined),Potency,[1],18700 nM (active)
Nc1ccn([C@@H]2CS[C@H](CO)O2)c(=O)n1,Potency,[1],inactive
CCN(CC)CCNC(=O)c1ccc2nc(-c3ccccc3)c(-c3ccc(CN4CCC(n5c(=O)[nH]c6ccccc65)CC4)cc3)nc2c1,Potency,[1],10500 nM (active)
CN(C1CCc2c(c3ccccc3n2CC(=O)O)C1)S(=O)(=O)c1ccc(F)cc1 (centres undefined),Potency,[1],3720 nM (active)
O=C1CCC[C@@H]2[C@H]3CCC[N+]4([O-])CCC[C@@H](CN12)[C@@H]34 (some centres undefined),Potency,[1],inactive
COc1c(N2C[C@@H]3CCCN[C@H]3C2)c(F)cc2c(=O)c(C(=O)O)cn(C3CC3)c12,Potency,[1],inactive
CC(C)c1nn(-c2c(Cl)cccc2Cl)c2nc(Cc3ccc(OCCO)cc3)[nH]c(=O)c12,Potency,[1],372 nM (active)
same,Potency,[2],inactive
same,Potency,[3],131 nM (active)
same,Potency,[4],117 nM (active)
same,Potency,[5],82.7 nM (active)
same,Potency,[6],41.4 nM (active)
Cc1cc(C(=O)N2CCN(c3cccc(Cl)c3)CC2)n(-c2ccccc2)n1,Potency,[7],inactive
same,Potency,[3],2330 nM (active)
same,Potency,[4],2610 nM (active)
same,Potency,[8],928 nM (active)
COc1cccc(-c2ccc(NC(=O)C3=C(C(=O)O)CCC3)c(F)c2)c1,Potency,[7],inactive
same,Potency,[4],2930 nM (active)
same,Potency,[5],inactive
same,Potency,[6],inactive
same,Potency,[8],inactive
same,Potency,[9],1170 nM (active)
